Compound activity deposited in PubChem by National Center for Advancing Translational Sciences (NCATS).
This is a sample that favours compounds with a hit; in the whole collection about 0.74% have one here.
BLM inh: blocks DNA unwinding by human BLM helicase; P54132; recombinant BLM DNA unwinding, fluorescence dequenching; Potency, µM (top dose mostly 56.1 µM), most hits filed as inhibitors; hit rate 0.2% among 350,000; AID 2528; note: nearly all actives have a fitted effect of over 35% in size
Target sequence (P54132 whole entry, looked up): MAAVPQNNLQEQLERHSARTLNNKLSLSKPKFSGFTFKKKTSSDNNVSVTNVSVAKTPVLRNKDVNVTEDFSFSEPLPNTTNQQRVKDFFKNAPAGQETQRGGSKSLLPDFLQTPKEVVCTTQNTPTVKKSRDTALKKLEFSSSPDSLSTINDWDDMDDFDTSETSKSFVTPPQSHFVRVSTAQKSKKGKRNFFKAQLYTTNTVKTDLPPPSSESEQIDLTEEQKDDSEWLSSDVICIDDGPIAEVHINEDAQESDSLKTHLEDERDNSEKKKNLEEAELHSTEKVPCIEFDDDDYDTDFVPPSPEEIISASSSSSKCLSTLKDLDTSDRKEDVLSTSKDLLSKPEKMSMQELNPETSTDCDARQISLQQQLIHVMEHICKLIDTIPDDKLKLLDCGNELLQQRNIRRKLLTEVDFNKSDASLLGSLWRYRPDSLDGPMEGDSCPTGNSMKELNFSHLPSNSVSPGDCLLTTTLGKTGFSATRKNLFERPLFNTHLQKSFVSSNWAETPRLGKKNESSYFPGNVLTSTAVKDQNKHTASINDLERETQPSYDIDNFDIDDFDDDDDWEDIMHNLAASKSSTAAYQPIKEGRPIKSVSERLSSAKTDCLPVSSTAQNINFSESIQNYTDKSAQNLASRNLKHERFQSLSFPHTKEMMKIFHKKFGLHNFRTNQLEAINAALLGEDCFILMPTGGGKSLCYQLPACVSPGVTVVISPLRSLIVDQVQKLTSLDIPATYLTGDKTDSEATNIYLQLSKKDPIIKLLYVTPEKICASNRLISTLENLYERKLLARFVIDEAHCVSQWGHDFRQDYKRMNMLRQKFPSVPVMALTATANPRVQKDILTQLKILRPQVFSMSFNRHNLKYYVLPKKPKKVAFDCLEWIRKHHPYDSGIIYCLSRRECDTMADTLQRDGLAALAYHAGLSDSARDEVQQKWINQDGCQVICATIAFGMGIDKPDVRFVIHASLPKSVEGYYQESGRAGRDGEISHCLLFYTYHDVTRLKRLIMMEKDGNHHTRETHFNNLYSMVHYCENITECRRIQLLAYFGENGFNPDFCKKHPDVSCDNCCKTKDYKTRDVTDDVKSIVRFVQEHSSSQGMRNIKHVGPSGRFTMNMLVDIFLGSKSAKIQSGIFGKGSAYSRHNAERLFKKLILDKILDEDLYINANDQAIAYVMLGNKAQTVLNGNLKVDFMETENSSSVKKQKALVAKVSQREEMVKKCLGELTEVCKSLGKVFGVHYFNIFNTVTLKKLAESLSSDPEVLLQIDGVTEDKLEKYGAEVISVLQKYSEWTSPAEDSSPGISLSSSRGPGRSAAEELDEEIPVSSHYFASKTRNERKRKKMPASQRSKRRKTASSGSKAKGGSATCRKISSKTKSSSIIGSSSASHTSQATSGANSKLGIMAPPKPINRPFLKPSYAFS
APE1 inh: blocks human APE1 abasic DNA cleavage. P27695. recombinant APE1, TAMRA/BHQ-2 abasic DNA cleavage fluorescence. Potency, µM (series often up to 65.8 µM), usual class: inhibitors. hit rate 0.35% among 350,000; note: nearly all actives have a fitted effect of over 55% in size
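Enzyme (0.75 nM final) and test compound are incubated 15 min at room temperature before adding 50 nM quenched THF abasic-site duplex. Cleavage dequenches TAMRA, followed at 525/598 nm over three reads one minute apart.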
Tb PGK inh: T. brucei PGK inhibition. P07378. PGK/GAPDH coupled, Kinase-Glo luminescence, 60 min. Potency, µM (titrated, usually from 57.5 µM), usual class: inhibitors. hit rate 0.043% among 380,000. AID 602233; note: nearly all actives have a fitted effect of over 60% in size
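Luminescent ATP detection (Kinase-Glo Plus) follows a 60-minute room-temperature incubation, with wells lacking PGK as controls. Buffer: 100 mM TEA (pH 7.6), 5 mM MgCl2, 0.01% Tween-20. Coupling enzyme GAPDH (100 nM final) supplies unstable 1,3-BPG in-well.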
RECQ1 inh: blocks DNA unwinding by human RECQ1. P46063. RECQ1 DNA unwinding, red fluorescence kinetic read. Potency, µM (top dose mostly 57.3 µM), hits mostly inhibitors. hit rate 0.54% among 240,000. AID 2549; note: nearly all actives have a fitted effect of over 30% in size
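50 nM RECQ1T1 preincubated 15 min with compound in Tris pH 8.0 buffer with MgCl2, DTT, Tween-20 and 2.5 ug/ml poly(dI-dC); started with 200 nM TAMRA/BHQ-2 forked duplex and 2 mM ATP. Unwinding read as fluorescence (525/598 nm), two reads 2 h apart.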
FEN1 inh-1: blocks human flap endonuclease 1. hit rate 0.35% among 390,000. Recombinant FEN1 flap cleavage, fluorescence, 15 min. P39748. Potency, µM (highest dose often 114 µM), most hits filed as inhibitors; note: nearly all actives have a fitted effect of over 65% in size
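With each library titrated from low to high concentration, compounds met 10 nM FEN1 for 15 min at room temperature before 50 nM substrate was added; readings at 0 and 15 min fed four-parameter Hill curve fits.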
FEN1 inh-2: confirmation of human FEN1 inhibitors. shares compounds with FEN1 inh-1. hit rate 79% among 880. FEN1 flap cleavage, TAMRA/BHQ2 fluorogenic DNA substrate. Potency, µM, most hits filed as inhibitors; note: nearly all actives have a fitted effect of over 60% in size
A number is an active result; - = inactive; ? = inconclusive; . = not tested or not shown. Calls come from the whole dose curve; as a rule, active = well fitted curve in the direction sought with a large enough effect; inconclusive = small, poorly fitted or top-dose-only effect, or another doubt; inactive = no such curve, though single readings can be large; an effect the other way counts as inactive or inconclusive.

SMILES | BLM inh | APE1 inh | Tb PGK inh | RECQ1 inh | FEN1 inh-1 | FEN1 inh-2
Cn1c(=O)c(C(=O)Nc2ncccc2O)c(O)c2ccccc21 | - | - | - | - | 50µM | 60
CCOc1cc(N2CCOCC2)c(OCC)cc1NC(=O)COC(=O)c1ccc([N+](=O)[O-])o1 | . | - | - | . | 28µM | 8.5
CC1CCCC(C)N1C(=O)COC(=O)c1ccc([N+](=O)[O-])o1 (stereo not given) | . | - | - | . | ? | 15
c1ccc(N2CCN(c3nc(-c4cccs4)nc4ccccc34)CC2)cc1 | - | ? | - | - | - | .
COC(=O)c1ccc(/C(O)=C(\C#N)c2nc3ccccc3s2)cc1 | - | - | . | - | - | .
COc1ccc(-c2nn(C)c3sc(C(=O)Nc4cc(OC)c(OC)c(OC)c4)cc23)cc1OC | 20µM | . | - | . | 10µM | 7.6
CCOc1ccc(NC(=O)C2CC(=O)N(CC)C(=Nc3ccc4c(c3)OCO4)S2)cc1 (stereo not given) | - | - | . | - | - | .
O=C(Cc1ccc(-n2cccc2)cc1)N1CCN(c2ccccc2F)CC1 | - | ? | - | - | - | .
Cc1cc(C(=O)N2CCN(c3ccccc3F)CC2)c2c(C)nn(-c3ccccc3)c2n1 | - | . | - | . | - | .
CCN(CC)CCNC(=O)c1cc2c(=O)n(C)c3ccccc3c2s1 | - | - | - | . | 50µM | 48
O=C(c1ccccn1)N1CCN(S(=O)(=O)c2cccc(Br)c2)CC1 | . | - | - | . | - | .
O=C(O)c1c[nH]c(=O)c2ccccc12 | - | - | - | - | - | .
NS(=O)(=O)c1ccc(CCNS(=O)(=O)c2cccc(C(=O)O)c2)cc1 | - | - | - | - | - | .
CC(=O)Nc1ccc(C=NNc2ccc(S(=O)(=O)Nc3ccccc3C(=O)O)cc2[N+](=O)[O-])cc1 | . | - | - | . | 50µM | 85
CCN(CC)CC#CCOC(=O)[C@@](O)(c1ccccc1)C1CCCCC1 | - | . | . | - | . | .
Cc1ccc(F)cc1NC(=O)CSc1nc(Nc2ccccc2)nc(N2CCOCC2)n1 | - | - | - | . | - | .
O=C1NC2c3c(Cl)sc(Cl)c3C(=O)C2O1 (stereo not given) | . | . | ? | . | ? | ?
Cc1ccc(-n2c(O)c(C=Nc3ccccc3-c3n[nH]c(=S)[nH]c3=O)c3ccccc3c2=O)c(C)c1 | - | - | - | - | ? | .
Cn1c(N)c(C(=O)COC(=O)c2ccc([N+](=O)[O-])o2)c(=O)n(C)c1=O | - | - | - | - | ? | 8.5
Cn1cncc1CNc1ncnc2ccc(-c3ccc4c(c3)OCO4)cc12 | . | . | . | . | . | ?
CC1=[N+](C)c2c(ccc3cccnc23)C1(C)C | - | ? | - | ? | 45µM | 43
CC(C)Oc1ccc(CNC(=O)c2ccc(CS(=O)Cc3ccccc3Cl)o2)cc1 (stereo not given) | - | . | - | . | - | .
Cc1ccc2nc(N=C(N)N)nc(C)c2c1 | - | ? | - | - | 50µM | 34
CCOC(=O)c1cc2c(=O)n3ccccc3nc2n(Cc2ccco2)c1=NC(=O)c1c(F)cccc1Cl | - | . | - | . | - | ?
O=C1c2cccc3cccc(c23)C(=O)N1OS(=O)(=O)c1ccc(Br)cc1 | - | - | - | - | ? | 11
SMILES | BLM inh | APE1 inh | Tb PGK inh | RECQ1 inh | FEN1 inh-1 | FEN1 inh-2
CC(=O)OC1CC(OC(C)=O)[C@]2(C)C(CC(=O)[C@]3(C)C2CC[C@@]2(C)C(c4ccoc4)OC(=O)C4O[C@@]423)C1(C)C (stereo not given in full) | - | - | . | - | . | .
Cn1c(CO)cnc1SCc1ccc(F)cc1 | - | - | - | - | - | .
COc1ccc(C(=O)c2cn(CC(=O)Nc3cc(OC)cc(OC)c3)c3ccc(OC)cc3c2=O)cc1 | - | - | - | . | ? | ?
CN(C)CCCNCCCNC(=O)c1ccco1 | - | - | - | - | - | .
CCOC(=O)c1cccc(-n2c(C)nc3ccccc3c2=O)c1 | - | - | - | - | - | .
Cc1ccc(S(=O)(=O)ON2C(=O)c3cccc4cccc(c34)C2=O)cc1 | - | - | . | - | 18µM | 38
Cc1ccc2nc(CSc3nnc(-c4ccco4)n3-c3ccccc3)cc(=O)n2c1 | . | . | - | . | - | .
Cc1nc(N=C(N)N)nc2ccccc12 | - | - | - | - | ? | 48
Cc1cc(C)cc(C(=O)Nc2c3c(nn2C(C)(C)C)CS(=O)(=O)C3)c1 | - | - | - | . | - | .
COc1cccc2sc3ccc(NCCC4CCCN4C)cc3c(=O)c12 (stereo not given) | - | - | - | . | ? | .
COc1ccccc1N1CC(C(=O)OCc2nc(N)nc(Nc3ccccc3)n2)CC1=O (stereo not given) | . | - | - | . | - | .
Cc1cc2[nH]c3c4ccccc4nc(C)c3c2cc1C | . | . | - | . | ? | 6.7
CC(C)(C)/C(O)=C/c1nc2cc(Cl)ccc2oc1=O | - | - | - | - | 28µM | 12
O=C1C=CC(=O)c2c(O)c(N3CCN(CCO)CC3)c(Cl)c(O)c21 | . | . | ? | . | ? | 76
CCCNC(=O)c1ccc2nc(-c3ccccc3)c(-c3ccccc3)nc2c1 | - | - | - | - | - | .
Brc1ccc(-c2cn3nc4c(nc3n2)CCCC4)cc1 | - | - | - | - | - | .
COc1cc(C=NNc2ccc(S(=O)(=O)Nc3ccccc3C(=O)O)cc2[N+](=O)[O-])ccc1O | . | ? | - | . | 45µM | 60
COc1cc(/C=C2\SC(=O)N(CC(=O)Nc3ccc(C)cc3)C2=O)cc(Cl)c1OCC(=O)O | 10µM | 5.3µM | ? | . | ? | 67
O=C(CNC(=O)Cc1ccccc1)N=Nc1c(O)[nH]c2ccccc12 | - | - | - | . | - | .
Cc1cc(C)n2nc(C(=O)OCC(=O)c3cc(C)n(CC4CCCO4)c3C)nc2n1 (stereo not given) | - | - | - | - | - | .
CN(C)c1nc(-c2ccccc2)ns1 | - | - | - | - | - | .
O=c1cc(-c2ccc(O)cc2)oc2ccc3ccccc3c12 | . | - | ? | . | ? | ?
COC(=O)c1ccccc1-c1c2ccc(=N)cc-2oc2cc(N)ccc12 | . | 27µM | - | . | 28µM | 67
CCCN(CCC)CCCNC(=O)c1cc2c(-c3ccc(Cl)cc3)nn(C)c2s1 | - | . | - | . | ? | ?
Cc1ccc(-n2cccc2/C=C2/NC(=O)N(CC(=O)Nc3cccc(C)c3)C2=O)cc1 | - | - | - | - | - | .
Nc1nonc1-n1nnc(C(=O)N/N=C/c2ccccc2Cl)c1CSc1ccccc1 | - | - | - | - | - | .
CN(C)CCc1cc2c(c3c1ccc1ccccc13)OCO2 | - | ? | - | - | ? | 21
